Records with an inconclusive call do not appear. Activity calls are given as the source filed them. Calls follow the shape of the dose curve; as a rule, active = well fitted inhibition curve with a large enough effect; inconclusive = small, poorly fitted or top-dose-only effect; inactive = flat fitted curve, though single readings scatter.
system: CRL-7250; experiment: Cytotoxic Profiling of Annotated Libraries Using Quantitative High-Throughput Screening (AID 1296008); details: Five cell lines viability, CellTiter-Glo ATP luminescence, 48-72 h; max response: stronger effect = lower value; also: nearly all actives have a fitted effect of over 60% in size
Outline: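 Cytotoxicity was measured as CellTiter-Glo ATP luminescence, read after 10 min at room temperature. Compound treatment of the cells lasted 48 or 72 hr at 37 degrees Celsius in a qHTS format.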
% is scaled to controls: 0 for no effect and ±100 for the full control effect.

SMILES | max response | outcome
COc1ccc(S(=O)(=O)Nc2cc(Cl)cc(Cl)c2OC)cc1N1CCNCC1 | -0.811% (inactive) | –
CC(=O)O[C@H]1[C@@]2(O)C[C@H](C)[C@H](OC(=O)c3ccccc3)[C@@H]2[C@@H](OC(=O)CO)[C@]2(OC(C)=O)C[C@H]3C(=O)C(C)(C)C[C@@H]3[C@@]1(C)[C@H]2OC(C)=O | -5.8% (inactive) | –
COc1ccc2cc(-c3cc(-c4cc(Cl)cc(Cl)c4)nn3C(C)c3ccc(C(=O)NCCC(=O)O)cc3)ccc2c1 (configuration not stated) | 2.03% (inactive) | –
CCCCC1CCC(c2nc(-c3ccncc3)no2)CC1 (configuration not stated) | -23.2% (inactive) | –
CC(C)CCCCC(=O)N[C@@H](CO)C(=O)N[C@@H](CC(C)C)C(=O)[C@@]1(CO)CO1 | -2.59% (inactive) | –
COc1ccc(NC(=O)c2ccc(-c3ccc(C(=N)N)cc3C)cc2)cc1N1CCN(C)CC1 | 4.07% (inactive) | –
CC(C)(Cc1nc(-c2ccc(O)cn2)no1)C(=O)NC1=C(C(=O)O)CCCC1 | -1.84% (inactive) | –
CCCN(CCc1ccsc1)C1CCc2c(O)cccc2C1 (configuration not stated) | 4.38% (inactive) | –
CCn1c(=O)n([C@H]2CCCN(c3nccc(-c4cc5ccccc5o4)n3)C2)c2ccccc21 | – | inactive
CC(=O)OC1CC(C)(C(=O)O)CC2C3=CC(=O)C4C5(C)CCC(OC6OC(C(=O)O)C(O)C(O)C6OC6OC(C(=O)O)C(O)C(O)C6O)C(C)(C)C5CCC4(C)C3(C)CCC12C (configuration not stated) | -2.54% (inactive) | –
COC1=CC(=O)C=C(C)C12Oc1c(Cl)c(OC)cc(OC)c1C2=O (configuration not stated) | 0.695% (inactive) | –
O=C(Nc1ccn(Cc2ccc(O)cc2C(F)(F)F)n1)c1c(F)cccc1F | -7.76% (inactive) | –

From PubChem BioAssay (NCATS)
